Bioassay records (PubChem)
KCNQ2 enhance: potentiators of rat KCNQ2 potassium channel; CHO-K1 KCNQ2, FluxOR thallium flux fluorescence; stronger effect = higher value; B-score at 10 µM; 0.54% of 310,000 active;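 active means fluorescence ratio B-score at least 3 SD of library B-scores, with initial fluorescence B-score within 3 of them, cut at about 5.3 in these data; same plate scores as AID 2156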;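 further: B-score of peak minus minimum over baseline fluorescence ratio after K+ and Tl+ stimulus; positive B-score means potentiation of KCNQ2 with more thallium influx and brighter signal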
KCNQ2 block: inhibitors of rat KCNQ2 potassium channel; O88943; CHO-K1 KCNQ2, FluxOR thallium flux, 20 min; stronger effect = lower value; B-score at 10 µM; 1.1% of 310,000 active; AID 2156;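 active means fluorescence ratio B-score at most minus 3 library SDs, with starting brightness B-score within 2 library SDs, cut at about -5.5 in these data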
Kir21 conf inh: confirmation of mouse Kir2.1 potassium channel inhibitors; shares compounds with KCNQ2 enhance; Kir2.1-expressing cells, FluxOR thallium flux fluorescence; stronger effect = lower value; Tl flux remaining, % of negative control (stronger effect = lower value), % at 10 µM; 41% of 2,300 active; AID 2032;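 active means Primary-screen hit whose thallium flux fell at least 3 control SD below untreated wells in both duplicates, with normal baseline fluorescence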;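 further: 0% = blank wells without stimulus and 100% = stimulated no-compound controls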
HEK293 Tl flux: counter-screen for Kir2.1 inhibitors: effect in parental HEK293 cells. shares compounds with KCNQ2 enhance. FluxOR thallium flux fluorescence; 0% = unstimulated blank wells. FluxOR signal as % of negative control (100 = no effect), % at 10 µM. 19% of 2,300 active;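 active means dye signal at least 3 control SD above or below untreated wells in both duplicates, raw fluorescence within 3, either direction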;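 further: percent is based on the flux ratio of peak minus minimum fluorescence over baseline F0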
CHO-K1 ctr: counter-screen for KCNQ2 potentiators: effect in parental CHO-K1 cells; activity increase over 3SD of controls, % at 10 µM; shares compounds with KCNQ2 enhance; 43% of 1,200 active; FluxOR thallium flux fluorescence; zero = vehicle mean+3SD, 100% = vehicle-minus-blank window;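 active means signal rise of at least 3 SD above the untreated control mean, in both duplicate wells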;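 further: counter screen of KCNQ2 potentiator hits so any rise reflects channel-independent effects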
KCNQ1 sel pot: human KCNQ1 counter-target activity of KCNQ2 potentiators. shares compounds with KCNQ2 enhance. CHO KCNQ1 stable, FluxOR thallium flux fluorescence; beyond 3SD, as % of vehicle-control signal. activation over 3SD threshold, % at 10 µM. 28% of 1,200 active;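 active means fluorescence ratio rise of at least 3 SD of vehicle wells above their mean, in both replicate wells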;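 further: 0% = vehicle mean plus 3 SD and 100% = vehicle minus unstimulated blank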
KCNQ2 pot confirm: rat KCNQ2 channel potentiator confirmation; CHO-KCNQ2 cells, FluxOR thallium flux fluorescence; 68% of 1,200 active; shares compounds with KCNQ2 enhance; potentiation, less the hit threshold, % at 10 µM;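 active means fluorescence ratio rising 3 SD or more over the vehicle control mean in both replicates, plus primary screen hit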;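 further: peak minus minimum thallium fluorescence divided by baseline after K/Tl stimulus; 0% = vehicle mean plus 3 SD and 100% = vehicle minus unstimulated blank difference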
Kir21 spec: mouse Kir2.1 off-target activity of KCNQ2 potentiators; shares compounds with KCNQ2 enhance; 2% of 1,200 active; HEK293 Kir2.1, FluxOR thallium flux fluorescence; activity over 3SD threshold, % at 10 µM; AID 2345;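 active means fluorescence ratio rise of at least 3 SD above the vehicle-control mean, seen in both replicates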;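 further: 0% = vehicle mean plus 3 SD and 100% = vehicle minus no-stimulus blank window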
KCNQ2 W236L pot: potentiates the retigabine-insensitive rat KCNQ2 W236L mutant channel; CHO KCNQ2-W236L, automated patch clamp current; current increase over 3SD of negative controls (%), stronger effect = higher value, % at 25 µM; 10% of 940 active; shares compounds with KCNQ2 enhance; AID 2558;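 active means current increase at least 3 SD of the untreated controls above them in both duplicate recordings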
Target sequence (O88943 whole entry W236L, looked up): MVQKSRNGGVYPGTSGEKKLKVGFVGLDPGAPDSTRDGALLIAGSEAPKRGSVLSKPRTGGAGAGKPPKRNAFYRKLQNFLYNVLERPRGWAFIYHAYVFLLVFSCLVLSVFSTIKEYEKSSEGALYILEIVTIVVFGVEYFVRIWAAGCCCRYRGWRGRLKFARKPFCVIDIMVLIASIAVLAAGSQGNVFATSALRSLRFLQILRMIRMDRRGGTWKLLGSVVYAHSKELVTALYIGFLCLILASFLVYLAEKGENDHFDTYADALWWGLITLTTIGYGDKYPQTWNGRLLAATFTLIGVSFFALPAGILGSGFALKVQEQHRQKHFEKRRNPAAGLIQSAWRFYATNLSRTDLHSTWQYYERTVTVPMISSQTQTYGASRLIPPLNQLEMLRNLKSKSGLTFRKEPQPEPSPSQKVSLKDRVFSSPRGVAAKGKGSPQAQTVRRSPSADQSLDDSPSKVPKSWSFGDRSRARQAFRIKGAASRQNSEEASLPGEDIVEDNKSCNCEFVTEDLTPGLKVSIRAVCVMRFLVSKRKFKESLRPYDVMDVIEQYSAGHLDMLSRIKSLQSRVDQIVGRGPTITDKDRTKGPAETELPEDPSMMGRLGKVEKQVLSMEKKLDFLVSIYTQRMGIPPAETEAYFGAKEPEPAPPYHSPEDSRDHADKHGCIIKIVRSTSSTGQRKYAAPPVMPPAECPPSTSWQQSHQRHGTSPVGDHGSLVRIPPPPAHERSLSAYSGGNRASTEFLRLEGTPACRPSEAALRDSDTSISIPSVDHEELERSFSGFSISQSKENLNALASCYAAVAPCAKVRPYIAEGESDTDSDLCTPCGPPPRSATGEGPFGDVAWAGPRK
Numbers without * were called inactive; i = inactive; nt = not tested or not shown. An excerpt weighted towards active compounds, which were near 1.6% of everything screened.

SMILES	KCNQ2 enhance	KCNQ2 block	Kir21 conf inh	HEK293 Tl flux	others
CN(Cc1ccccc1)C1CCN(Cc2ccccc2[N+](=O)[O-])CC1	nt	i	nt	nt
C#CCN(C)Cc1ccccc1	nt	i	nt	nt
COc1ccccc1Nc1nc(-c2cccc([N+](=O)[O-])c2)cs1	1.6	i	nt	nt
O=C(Nc1cccc2ncccc12)C12CC3CC(CC(C3)C1)C2	1.2	i	nt	nt
Fc1cccc2sc(Nc3nc4cc5c(cc4s3)OCCO5)nc12	3.5	i	nt	nt
COCC(C)NCc1cccc2ccccc12 (stereo not given)	2.5	i	nt	nt
NS(=O)(=O)c1ccc(NCc2ccccc2OCc2ccc(F)cc2)cc1	6.6*	i	i	i	CHO-K1 ctr=38*;KCNQ1 sel pot=-16;KCNQ2 pot confirm=2.5*;Kir21 spec=-54;KCNQ2 W236L pot=i
CCOc1ccc(C(=O)CCC(=O)N(CC)CC(=O)NCc2ccc(Cl)cc2)cc1	nt	i	nt	nt
CC(C)(C)c1nc(SCC(=O)c2ccccc2)c2ccccc2n1	19*	i	i	i	CHO-K1 ctr=-2;KCNQ1 sel pot=52*;KCNQ2 pot confirm=26*;Kir21 spec=-30;KCNQ2 W236L pot=i
O=[N+]([O-])c1cc(Cl)cc(/C=N/NC(=S)Nc2ccc(S(=O)(=O)N3CCOCC3)cc2)c1O	18*	i	i	i	CHO-K1 ctr=3.6*;KCNQ1 sel pot=-6;KCNQ2 pot confirm=39*;Kir21 spec=-30;KCNQ2 W236L pot=3.7%*
CCc1ccc(OCCNC(=O)c2ccccc2SCc2ccccc2)cc1	nt	i	nt	nt
CC(OC(=O)CNC(=O)c1ccc2ccccc2c1)C(=O)NC1CCCCC1C (stereo not given)	0.08	i	nt	nt
COc1ccc(NC(=O)CN2C(=O)COc3ccc(C)cc32)cc1	0.87	i	nt	nt
Cc1cc(C)cc(OCC(=O)OCC(=O)N(C)CC(=O)Nc2ccc(F)cc2)c1	8.3*	i	i	i	CHO-K1 ctr=18*;KCNQ1 sel pot=-8;KCNQ2 pot confirm=19*;Kir21 spec=-36;KCNQ2 W236L pot=i
CNCCC(Oc1ccc(C(F)(F)F)cc1)c1ccccc1 (stereo not given)	nt	i	nt	nt
CCOC(=O)c1c(-c2ccco2)csc1NC(=O)COC(=O)c1cnc(C)cn1	1.1	i	nt	nt
CCOC(=O)C1=C(C)NC(C)=C(C(=O)OCC)C1c1cn(-c2ccccc2)nc1-c1ccco1	11*	i	i	i	CHO-K1 ctr=17*;KCNQ1 sel pot=86*;KCNQ2 pot confirm=-12;Kir21 spec=-17
O=C(NCc1ccccc1Br)c1ccncc1	nt	i	nt	nt
Cc1cc2cc(C(c3nnnn3CC3CCCO3)N3CCCc4ccccc43)c(=O)[nH]c2cc1C (stereo not given)	0.15	i	nt	nt
CCCCCCCCCCOC(=O)Cn1c(COc2ccccc2OC)[n+](C)c2ccccc21	nt	i	i	i
O=C(NCCc1cnc[nH]1)c1ccc(-c2ccccc2)cc1	nt	i	nt	nt
COc1ccc(CN(C)CC2CCCN(CCc3ccccc3C)C2)cc1O (stereo not given)	0.83	i	40%*	i
Cn1cccc1/C=C1\Cc2ccccc2C1=O	nt	i	nt	nt
CCCOc1ccc(C(=O)NNC(=S)NC(=O)c2ccccc2)cc1	20*	i	i	i	CHO-K1 ctr=-5;KCNQ1 sel pot=3.3*;KCNQ2 pot confirm=-18;Kir21 spec=-29
Cc1ccc(-c2ocnc2C(=O)N2CCOCC2)cc1	nt	i	nt	nt
SMILES	KCNQ2 enhance	KCNQ2 block	Kir21 conf inh	HEK293 Tl flux	others
N/C(=N\OS(=O)(=O)c1ccc(Br)cc1)c1ccncc1	5.6*	i	i	i	CHO-K1 ctr=24*;KCNQ1 sel pot=-16;KCNQ2 pot confirm=-5;Kir21 spec=-47
CC(=O)c1cnn(-c2ccccc2)c1C	2.2	i	nt	nt
Cc1ccc(/C=C(\NC(=O)c2ccc(C)cc2)c2nc(=S)[nH][nH]2)cc1	6*	i	i	i	CHO-K1 ctr=-4;KCNQ1 sel pot=-23;KCNQ2 pot confirm=-18;Kir21 spec=-37
Cc1cc(C)c(S(=O)(=O)N2CCC(C(=O)NCc3ccncc3)CC2)c(C)c1	0.36	i	nt	nt
COC(=O)c1ccc2c(c1)N(Cc1nc(-c3ccc(Cl)cc3)oc1C)C(=O)C1CCCN21 (stereo not given)	nt	i	nt	nt
O=C(O)CCC(=O)NNC(=O)CCC1CCCCC1	0.21	i	nt	nt
Cc1cc(C)c(OC2(c3ccccc3)OC(=O)c3ccccc32)c(C)c1 (stereo not given)	nt	i	nt	nt
CCN(c1ccc(OC)cc1)S(=O)(=O)c1ccc2c(c1)NC(=O)CS2	nt	i	nt	nt
CSc1ccc(S(=O)(=O)NC(C)c2ccccc2)cc1 (stereo not given)	1.2	i	42%*	i
COc1ccc(/C=C/C(=O)NC2CCN(Cc3ccccc3)CC2)cc1OC	nt	i	nt	nt
C/C(=N\NC(=O)c1ccc(OC2OCCOC2Oc2ccc(C(=O)N/N=C(\C)c3ccncc3)cc2)cc1)c1ccncc1 (stereo not given)	nt	i	nt	nt
COc1cc(C(=S)N2CCOCC2)ccc1OS(=O)(=O)c1ccccc1[N+](=O)[O-]	1.4	i	nt	nt
Cc1cc(-c2nnc3n2N=C(c2ccc(F)cc2)CS3)n[nH]1	0.04	i	nt	nt
COc1ccc(OC)c(NC(=O)C(=O)NNC(=O)C23CC4CC(CC(C4)C2)C3)c1	8.7*	i	i	272%*	CHO-K1 ctr=-11;KCNQ1 sel pot=-17;KCNQ2 pot confirm=7.5*;Kir21 spec=-24;KCNQ2 W236L pot=i
Cc1cc2ccccc2nc1SCC(=O)NC1CCCC1	4.8	i	nt	nt
COc1ccc(OCC(=O)N2CCN(c3nnc(-c4ccc(C)cc4)c4ccccc34)CC2)cc1	nt	i	nt	nt
Cc1ccc(N2CCN(S(=O)(=O)c3ccc4oc(=O)ccc4c3)CC2)cc1Cl	nt	i	nt	nt
CCC[C@H]1COCCS(=O)(=O)N1Cc1ccc(Br)cc1	0.37	i	i	128%*
S=c1[nH]nc(-c2cccs2)n1/N=C/c1c(Cl)cccc1Cl	7.4*	i	i	i	CHO-K1 ctr=-4;KCNQ1 sel pot=-20;KCNQ2 pot confirm=7.3*;Kir21 spec=-38;KCNQ2 W236L pot=i
Cn1c(COc2cccc3ccccc23)nnc1SCC(=O)OC1CCCCC1	nt	i	nt	nt
N#C/C(=C\c1cccc(Oc2ccccc2)c1)C(=O)N1CCOCC1	-6.4	-6.4*	36%*	i
COC1Cc2ccccc2N(C(N)=O)c2ccccc21 (stereo not given)	nt	i	nt	nt
COc1ccc2nc(SCCC(=O)O)cc(C)c2c1	0.01	i	nt	nt
O=C(COc1ccccc1-c1ccccc1)NN=C1CCCC1	nt	i	nt	nt
CC(C)CCC(CCNCc1ccccn1)c1ccc(Cl)cc1 (stereo not given)	0.09	i	36%*	i
CC(=O)Oc1c(-c2ccc(Br)o2)oc2ccccc2c1=O	16*	i	i	462%*	CHO-K1 ctr=114*;KCNQ1 sel pot=-8;KCNQ2 pot confirm=62*;Kir21 spec=-19;KCNQ2 W236L pot=i
